# GFP derepression = epigenetic GFP locus derepression in mouse cells | 68,000 tested, 0.09% active | mouse C127i GFP locus derepression, cytometry, 30 h | Potency, µM (highest dose often 46.1 µM)
#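 Derepression screen: silenced CMV-GFP reporter in murine C127i cells, 30 h compound incubation at 37 C, washed cells imaged by laser-scanning cytometer to enumerate GFP-expressing objects of 20 to 120 um.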
# ERK AVP block = inhibitors of vasopressin-stimulated ERK signaling pathway | HEK293-V1b, vasopressin-stimulated pERK AlphaScreen | Potency, µM (highest dose often 57.5 µM), actives largely listed as inhibitors | 72,000 tested, 0.99% active; also: nearly all actives have a fitted effect of over 55% in size
#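 HEK293 cells stably expressing V1b receptor, preincubated 30 min at 37 °C with compound, then stimulated 5 min with 25 nM vasopressin. Phospho-ERK by AlphaScreen SureFire after 5 h RT; normalized to DMSO and vasopressin; AC50 by Hill fit.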
# HBB splicing = alters splicing of the hemoglobin beta chain. AID 925. 65,000 tested, 0.06% active. HBB splicing reporter cell assay, activation; EGFP reporter with mutant IVS2-654 intron; response scale: normalised to 500 nM splice-correcting PNA. Potency, µM (series often up to 46.1 µM), actives largely listed as activators
#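 Compounds were applied for 2 days to HeLa EGFP-654 cells, 500/well in Optimem with 2% FCS. The reporter's EGFP is disrupted by mis-splicing of beta-globin intron IVS2-654. Readout: summed well GFP fluorescence from 488 nm laser scanning; reference was 500 nM antisense […] 654 PNA.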
# Ub-GFP proteasome = proteasome inhibitors stabilizing ubiquitin-GFP reporter. Ubiquitin-GFP reporter cells, proteasome inhibition, GFP fluorescence; response scale: untreated = 0%, 10 µM MG-132 = 100%. Potency, µM (titrated, usually from 45.9 µM), actives largely listed as activators. 67,000 tested, under 10 active. AID 526; active = well fitted activation curve with a large enough effect, not every such curve was filed as active; inconclusive = small, poorly fitted or top-dose-only effect, or another doubt; inactive = no such curve, though single readings can be large or run the other way
#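 U2OS cells stably expressing ubiquitin(G76V)-GFP, seeded overnight in 0.5% FBS medium, were exposed to compounds (qHTS, 46 uM to 2.9 nM) for 4 hr at 37 °C. GFP-positive cells were counted by laser cytometry (488 ex/515 em), normalized between basal and 10 uM MG-132.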
# TSHR ag = activates the human thyroid stimulating hormone receptor; 73,000 tested, 0.48% active; Potency, µM (series often up to 57.1 µM), actives largely listed as activators; AID 926; HEK293-CNG-TSHR cells (CNG channel as cAMP sensor), membrane potential dye, cAMP; active = well fitted activation curve with a large enough effect in the main read-out, with a control signal flat, not every such curve was filed as active; inconclusive = small, poorly fitted or top-dose-only effect, or a change in a side signal; inactive = no such curve, though single readings can be large or run the other way; reference of the percent scale not stated here;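 also: the control signal comes from parental cells without the receptor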
# Target sequence (P16473 whole entry, looked up): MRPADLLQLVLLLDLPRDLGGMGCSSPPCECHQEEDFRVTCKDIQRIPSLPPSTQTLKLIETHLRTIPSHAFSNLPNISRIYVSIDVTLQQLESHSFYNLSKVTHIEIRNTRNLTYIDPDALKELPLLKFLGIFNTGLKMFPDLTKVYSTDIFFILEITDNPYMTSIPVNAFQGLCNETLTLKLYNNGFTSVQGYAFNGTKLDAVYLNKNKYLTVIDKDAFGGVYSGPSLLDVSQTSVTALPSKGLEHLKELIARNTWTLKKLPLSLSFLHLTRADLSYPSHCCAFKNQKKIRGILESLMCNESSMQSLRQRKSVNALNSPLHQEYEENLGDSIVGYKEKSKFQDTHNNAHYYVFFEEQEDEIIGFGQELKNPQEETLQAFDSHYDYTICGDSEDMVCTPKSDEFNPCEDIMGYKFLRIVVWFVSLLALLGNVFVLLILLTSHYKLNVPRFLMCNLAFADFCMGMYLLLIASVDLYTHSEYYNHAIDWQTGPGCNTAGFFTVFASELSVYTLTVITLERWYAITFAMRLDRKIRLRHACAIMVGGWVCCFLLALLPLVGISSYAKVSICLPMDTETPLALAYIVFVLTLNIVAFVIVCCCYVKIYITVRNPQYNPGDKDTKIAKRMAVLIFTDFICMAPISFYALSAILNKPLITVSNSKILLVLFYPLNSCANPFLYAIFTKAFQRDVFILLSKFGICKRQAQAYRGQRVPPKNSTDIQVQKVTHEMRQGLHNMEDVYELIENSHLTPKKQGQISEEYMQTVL
#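 cAMP rise detected as CNG-channel membrane depolarization by fluorescent dye (emission 590 nm), 30 min after compound, following 60 min dye loading containing 100 uM RO 20-1724 at room temperature. Cells: TSHR/CNG HEK 293, with parental CNG HEK 293 as control.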
# HEK293 cAMP ctrl = parental HEK293 cAMP activation (counter-screen); parental HEK293 CNG cAMP sensor, membrane potential fluorescence; Potency, µM (series often up to 57.1 µM), actives largely listed as activators; AID 938; 73,000 tested, 2.5% active; also: nearly all actives have a fitted effect of over 55% in size
#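 Parental HEK 293 cells stably expressing a modified CNG channel (no TSHR) report cAMP rise as membrane depolarization. Membrane potential dye with 100 uM RO 20-1724 was loaded for 60 min at room temperature, then compound added for 30 min; fluorescence read at 590 nm.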
# parental cAMP = counter-screen for TSH receptor agonists: cAMP in parental HEK293 cells. shares compounds with TSHR ag. parental HEK293 CNG biosensor, cAMP membrane potential fluorescence. activity change, negative = inhibition, % at 32.9 µM. 150 tested, under 10 active. AID 953
# A number is an active result; i = inactive; ? = inconclusive; nt = not tested or not shown; [ ] = remark or other dose. A selection: hits, their analogues and other compounds. The true share with any hit is near 3.8%. Unless noted, calls follow the shape of the dose curve; as a rule, active = well fitted curve in the direction sought with a large enough effect; inconclusive = small, poorly fitted or top-dose-only effect, or another doubt; inactive = no such curve, though single readings can be large; an effect the other way counts as inactive or inconclusive.
SMILES,GFP derepression,ERK AVP block,HBB splicing,Ub-GFP proteasome,TSHR ag,HEK293 cAMP ctrl,parental cAMP
COc1ccc(C(c2nnnn2Cc2ccccc2)N2CCN(C(=O)c3ccco3)CC2)cc1 (stereo not given),i,i,nt,i,?,?,nt
O=C(CSc1nnc(-c2ccccc2)n1Cc1ccco1)Nc1ccc2c(c1)OCCO2,i,i,i,i,20µM,i,i
Cc1ccccc1NC(=O)N1C2CCCC1CC(NC(=O)C1CC1)C2 (stereo not given),i,i,nt,i,i,i,i
Cc1ccc(-n2nc(-c3ccc(N)cc3)cc2N)cc1,nt,i,i,i,i,i,i
COC(=O)COc1ccc(S(=O)(=O)NCc2ccco2)cc1Cl,i,i,i,i,i,i,nt
CC1(C)c2ccccc2N2CCC(=O)NC21/C=C/c1ccco1 (stereo not given),i,i,i,i,3.2µM,i,i
CC(=O)O[C@@H]1[C@H]([N+]2(C)CCCCC2)C[C@@H]2[C@@H]3CC[C@@H]4C[C@@H](OC(C)=O)[C@H]([N+]5(C)CCCCC5)C[C@@]4(C)[C@H]3CC[C@]21C,i,i,i,i,i,i,nt
CNc1ncnc2c1ncn2[C@@H]1O[C@H](CO)[C@@H](O)[C@@H]1O,i,i,i,i,?,?,nt
C=C(C)Cn1c(-c2ccccc2)nc2ccccc21,i,i,i[0.0738 µM],i[9.17 µM],3.2µM,i[11.4 µM],?
Cc1nnc(SCC(=O)Nc2nccs2)s1,i,i,i,i,i,i,nt
COc1ccc(C2C(=O)N(C3CCCCC3)CC(=O)N2Cc2ccc3c(c2)OCO3)cc1 (stereo not given),i,i,i,i,i,i,nt
COc1ccc(Br)cc1CNC(=O)C1CCN(S(=O)(=O)N2CCCCC2)CC1,i,i,i,i,i,i,i
Cc1cc(C)n(S(=O)(=O)c2cc(C(=O)O)c(Cl)cc2Cl)n1,i,i,i,i,16µM,i,i
NC/C=C\C(=O)O,i,i,i,i,?,i,nt
CNc1ncnc2c1ncn2[C@H]1C[C@@H](OP(=O)(O)O)[C@H](COP(=O)(O)O)O1,i,i,i,i,nt,i,nt
CN(C)c1ccccc1CN1CCCN(Cc2ccccc2N(C)C)C1c1ccncc1,i[9.22 µM],i[11.5 µM],i[9.22 µM],i[9.17 µM],i[11.4 µM],i[11.4 µM],nt
O=C(NCc1ccncc1)C12CC3CC(CC(C3)C1)C2,i,i,i,i,i,i,nt
Cc1ccccc1-n1nc(C)c2cc(C(=O)N3CCN(S(=O)(=O)c4ccc(F)cc4)CC3)sc21,i,i,i,i,16µM,i,i
c1cncc(CNc2ncncc2-c2cccnc2)c1,i[9.22 µM],i,i,i,i,i,nt
CC1CCC2(OC1)OC1CC3C4CCC5CC(O)CCC5(C)C4=CCC3(C)C1C2C (stereo not given),nt,i,nt,nt,nt,nt,nt
CCN(c1ccccc1)S(=O)(=O)c1ccc(Oc2ccc(-n3ccnc3)cc2)nc1,i,i,i,i,25µM,i,i
Cc1nn(-c2ccccc2)c(N2CCCC2)c1/C=N/n1cnc2scc(-c3ccccc3)c2c1=O,i,i,i,i,3.2µM,i,i
Cc1nc2ccc(Br)cn2c(=O)c1Cl,i,i,i,i,i,i,i
CN1C(=O)C2C=CC1C1C(=O)N(c3ccccc3)C(=O)C21 (stereo not given),i,i,i[9.22 µM],i,i,i,i
CCOC(=O)N1CCC(n2c(SCC(=O)NCc3ccccc3)nc3ccccc3c2=O)CC1,i,i,i,i,nt,i,nt
SMILES,GFP derepression,ERK AVP block,HBB splicing,Ub-GFP proteasome,TSHR ag,HEK293 cAMP ctrl,parental cAMP
O=S(=O)(c1ccccc1)N1CCN(C2CCN(Cc3ccccc3)CC2)CC1,i,i,i,i,i,i,i
COc1cccc(C(c2nnnn2Cc2ccccc2)N2CCN(C(=O)c3ccco3)CC2)c1OC (stereo not given),i,i,i,i,25µM,i,i
COc1ncc2nc(-c3ccccc3)c(=O)n(-c3ccccc3)c2n1,i[9.22 µM],?,i,i,i,i,nt
Clc1ccc(CN2CCCN(Cc3ccc(Cl)cc3)C2c2cc3ccccc3c3ccccc23)cc1,i[9.22 µM],i[11.5 µM],i[9.22 µM],i[9.17 µM],i[11.4 µM],i[11.4 µM],nt
O=c1c2ccccc2ncn1-c1ccc2c(c1)OCCO2,nt,nt,nt,nt,i,i,i
CS(=O)(=O)c1ccc([C@H](O)[C@H](CF)NC(=O)C(Cl)Cl)cc1,i,i,i,i,i,i,nt
CC1CCN(S(=O)(=O)c2cccc(C(=O)Nc3ccccn3)c2)CC1,i,i,i[9.22 µM],i,25µM,i,i
Cc1ccc(C)c(N(C(=O)Cn2nnc(-c3cccs3)n2)C(C(=O)NC2CC2)c2ccc(C)o2)c1 (stereo not given),i,i,nt,i,7.9µM,i,?
CCCC(=O)C1=C(SCC)CC(C)(C)C(C(=O)OC)C1=O (stereo not given),i,i,i,i,?,?,i
O=S1(=O)N=C(Oc2ccccc2)c2ccccc21,?,i,i,i,i,i,i
COc1cccc(CN2C(=O)CN(C3CCCCC3)C(=O)C2c2ccc(F)cc2)c1 (stereo not given),i,i,i,i,13µM,i,i
COCCNC(=O)[C@H](C)[C@@H]1C[C@@]1(C)[C@@H](NC(=O)OCc1ccccc1)c1ccccc1,nt,i,i,nt,i,i,nt
COC(=O)C1=NOC2(C=C(Br)C(OC)=C(Br)C2=O)C1 (stereo not given),nt,i[11.5 µM],i[9.22 µM],nt,i[11.4 µM],i[11.4 µM],nt
CC1(C)c2ccccc2N2CC(=O)NC21/C=C/c1ccco1 (stereo not given),i,i,i,i,2.5µM,i,i
CC(=O)NCCNc1nc(-c2cccnc2)nc2ccccc12,i[9.22 µM],i,i,i,?,?,nt
Nc1ccc2c(c1)COc1ccccc1O2,i,i,i,i,i,i,i
Cc1nc2ccc(NC(=O)c3ccc(S(=O)(=O)N4CCOCC4)cc3)cc2s1,i,i,i,i,i,i,?
COc1ccc(S(=O)(=O)NCCC(=O)NCc2ccc(F)cc2)cc1,i,i,i,i,nt,i,i
CCOc1ccc2nc(NC(=O)CN3CCC(n4nnc5cc(F)ccc54)CC3)sc2c1,i,i,i,i,i,i,nt
CNS(=O)(=O)c1ccccc1C(=N)c1ccccc1,i[9.22 µM],i[11.5 µM],i[9.22 µM],i[9.17 µM],i[11.4 µM],i[11.4 µM],nt
CCc1ccc(-c2nc(CN3CCC(C(=O)N4CCN(c5ccccc5)CC4)CC3)c(C)o2)cc1,i,i,i[1.84 µM],i,i,i,i
COc1ccc2c(C)cc(=O)oc2c1C,i,i,i,i,i,i,i
NCCCc1ccc2oc3ccccc3c2c1,i[9.22 µM],i[11.5 µM],i[9.22 µM],i[9.17 µM],i[11.4 µM],i[11.4 µM],nt

# Assay outcomes: PubChem BioAssay, National Center for Advancing Translational Sciences (NCATS)
